Records with an inconclusive call do not appear. Unless noted, the call rests on the fitted dose curve; in most records, active means well fitted curve in either direction with a large enough effect (not every such curve was filed as active); inconclusive means small, poorly fitted or top-dose-only effect, or another doubt; inactive means flat fitted curve, though single readings scatter.
Key:
[1] = AP1 Signaling Pathway (AID 357); conditions: ME-180 AP-1-bla reporter, EGF-induced, beta-lactamase ratio, 5 h; at 17.2 µM (top of the series) unless noted;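 further: ME-180 reporter cells stimulated with EGF at its EC50 level; on the % scale 0 is the no-effect control and ±100 the full control effect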
Summary of the method: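 Titration-series screen for positive or negative modulators of EC50 EGF-induced signaling in ME-180 cells carrying an AP-1-driven beta-lactamase reporter. After 5 hours at 37 degrees Celsius, CCF4 460nm/530nm emission ratio gave %Activity; AC50 values derived.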

[2] = NFAT Signaling Pathway (AID 444); conditions: Jurkat NFAT-bla M1, carbachol, beta-lactamase ratio, 5 h; at 17.2 µM (top of the series) unless noted;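 further: carbachol stimulus at about its EC50 of 1 µM final; on the % scale 0 is the no-effect control and ±100 the full control effect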
Summary of the method: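 Jurkat cells carrying an NFAT-driven β-lactamase reporter and co-transfected muscarinic M1 receptor were treated with compound plus carbachol (1 uM final, an EC50 level) for 5 h at 37 °C. CCF4 loading followed for 1 h at RT; 460/530 nm ratio gave %activity.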

[3] = Stat Signaling Pathway (AID 446); conditions: ME-180 SIE beta-lactamase reporter, IL-6 stimulated, 5 h; at 17.2 µM (top of the series) unless noted;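 further: ME-180 cervical cancer cells given 40 pM IL-6 alongside compound; SIE-controlled beta-lactamase reporter measured as 460/530 nm FRET emission ratio; on the % scale 0 is the no-effect control and ±100 the full control effect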
Summary of the method: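 Reporter line: ME-180 cervical carcinoma, SIE-beta-lactamase. Treatment: compound with 40 pM IL-6, 5 hrs, 37 C, in low-serum OPTI-MEM with 10 mM HEPES pH 7.3. Detection: 460/530 nm fluorescence.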

[4] = biological target: Glucocorticoid receptor (Homo sapiens) (UniProt P04150); test: GR-GFP Redistribution (AID 450;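 active means compounds whose dose series gives a full or clear partial fitted curve of increased nuclear translocation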; further: potency means the concentration at half of the fitted maximal effect)
Glucocorticoid receptor (Homo sapiens), sequence (P04150 whole entry, looked up): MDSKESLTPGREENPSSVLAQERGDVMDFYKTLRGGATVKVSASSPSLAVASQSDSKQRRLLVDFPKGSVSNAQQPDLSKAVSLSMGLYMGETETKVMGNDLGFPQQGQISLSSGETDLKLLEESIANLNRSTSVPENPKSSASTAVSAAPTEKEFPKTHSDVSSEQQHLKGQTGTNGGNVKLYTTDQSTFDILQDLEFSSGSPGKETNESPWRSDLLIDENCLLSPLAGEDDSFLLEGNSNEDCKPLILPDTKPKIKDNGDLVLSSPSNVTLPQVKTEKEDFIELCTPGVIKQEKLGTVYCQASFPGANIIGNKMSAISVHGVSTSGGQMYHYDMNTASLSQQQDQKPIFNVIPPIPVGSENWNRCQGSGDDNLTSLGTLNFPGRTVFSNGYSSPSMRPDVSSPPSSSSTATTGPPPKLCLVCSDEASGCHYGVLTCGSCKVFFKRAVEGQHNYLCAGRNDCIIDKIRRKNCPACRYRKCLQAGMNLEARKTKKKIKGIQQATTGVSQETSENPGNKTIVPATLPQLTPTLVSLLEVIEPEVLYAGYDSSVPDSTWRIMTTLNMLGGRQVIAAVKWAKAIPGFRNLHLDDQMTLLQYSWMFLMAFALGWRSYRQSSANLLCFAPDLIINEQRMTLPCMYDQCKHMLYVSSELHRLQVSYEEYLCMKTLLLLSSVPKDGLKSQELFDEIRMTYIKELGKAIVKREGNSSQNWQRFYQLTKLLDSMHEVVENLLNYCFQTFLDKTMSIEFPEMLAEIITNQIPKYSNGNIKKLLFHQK

COC(=O)Sc1nc(N2CCOCC2)c2c(c1C#N)CC(C)(C)OC2
inactive: activity change, negative = inhibition [1] -17.4% | activity change, negative = inhibition [2] -7.69% | activity, negative = inhibition [3] -18.3% | Potency [4] > 20.6 µM

COCCOC(=O)c1c(C)nc(SCC(=O)Nc2ccc(OC)cc2)c(C#N)c1-c1ccco1
inactive: activity change, negative = inhibition [1] -13.3% | activity change, negative = inhibition [2] -14.8% | activity, negative = inhibition [3] -16.8% | Potency [4] > 20.6 µM

CC(NC(=O)NCCCn1ccnc1)(C(F)(F)F)C(F)(F)F
inactive: activity change, negative = inhibition [1] 18.8% | activity change, negative = inhibition [2] -6.4% | activity, negative = inhibition [3] 5.85% | Potency [4] > 20.6 µM

Cc1cccn2c(=O)c3cc(C(=O)NCc4cccnc4)c(=N)n(C)c3nc12
inactive: activity change, negative = inhibition [1] 0.507% | activity change, negative = inhibition [2] 5.48% | activity, negative = inhibition [3] 10% | Potency [4] > 20.6 µM

O=C(NCc1ccccc1)/C(=N\O)c1ccccc1
inactive: activity change, negative = inhibition [1] -2.22% | activity change, negative = inhibition [2] 12.4% | activity, negative = inhibition [3] 3.38% | Potency [4] > 20.6 µM

COc1cc(C(=O)Nc2nccs2)cc(OC)c1OC
inactive: activity change, negative = inhibition [1] 12.8% | activity change, negative = inhibition [2] -2.54% | activity, negative = inhibition [3] -9.15% | Potency [4] > 20.6 µM

Cc1c(C2CC(=O)N(c3ccccc3)C2=O)[nH]n(-c2ccccc2)c1=O (stereo unspecified)
inactive: activity change, negative = inhibition [1] -2.21% | activity change, negative = inhibition [2] -3.65% | activity, negative = inhibition [3] 1.65% | Potency [4] > 20.6 µM

O=C1NC2c3ccccc3C(=O)N2c2c1cnn2-c1ccccc1 (stereo unspecified)
inactive: activity change, negative = inhibition [1] -6.7% | activity change, negative = inhibition [2] -1.9% | activity, negative = inhibition [3] -7.17% | Potency [4] > 20.6 µM

CSc1sc(C(=O)O)c2c1C(=O)CCC2
inactive: activity change, negative = inhibition [1] 12.2% | activity change, negative = inhibition [2] -0.427% | activity, negative = inhibition [3] 3.35% | Potency [4] > 20.6 µM

COc1ccc(CCNc2nc3c(c(=O)n(C)c(=O)n3C)n2C)cc1OC
inactive: activity change, negative = inhibition [1] -2.56% | activity change, negative = inhibition [2] 3.63% | activity, negative = inhibition [3] -0.466% | Potency [4] > 20.6 µM

N#C/C(C(=O)NCc1ccccc1)=C1\SC(CCO)C(=O)N1c1ccccc1 (stereo unspecified)
inactive: activity change, negative = inhibition [1] -9.75% | activity change, negative = inhibition [2] 10.3% | activity, negative = inhibition [3] -2.91% | Potency [4] > 20.6 µM

c1ccc(OCc2nn3c(-c4ccco4)nnc3s2)cc1
inactive: activity change, negative = inhibition [1] 27.2% | activity change, negative = inhibition [2] 1.21% | activity, negative = inhibition [3] -4.83% | Potency [4] > 20.6 µM

CC(C)NCc1c(O)c(Br)cc2oc3c(c12)CCCC3
inactive: activity change, negative = inhibition [1] 28.5% | activity change, negative = inhibition [2] 0.46% | activity, negative = inhibition [3] 5.85% | Potency [4] > 20.6 µM

CCOC(=O)CC(=O)CSc1nnc2sc3ccccc3n12
inactive: activity change, negative = inhibition [1] 6.11% | activity change, negative = inhibition [2] -0.0909% | activity, negative = inhibition [3] 7.94% | Potency [4] > 20.6 µM

O=C(Nc1ncccc1Cl)c1cccc(F)c1
inactive: activity change, negative = inhibition [1] 2.04% | activity change, negative = inhibition [2] 4.8% | activity, negative = inhibition [3] 8.27% | Potency [4] > 20.6 µM

CCN(CC)CCN1C(=O)C(=O)/C(=C(/O)c2c(C)[nH]c(C(=O)OC)c2C)C1c1ccc(OC)cc1 (stereo unspecified)
inactive: activity change, negative = inhibition [1] 9.19% | activity change, negative = inhibition [2] 8.2% | activity, negative = inhibition [3] 9.4% | Potency [4] > 20.6 µM

Cc1c(CCC#N)c(N2CCCCC2)n2c(nc3ccccc32)c1C#N
inactive: activity change, negative = inhibition [1] -4.98% | activity change, negative = inhibition [2] -11.4% | activity, negative = inhibition [3] 10.9% | Potency [4] > 20.6 µM

CN(C)c1nc2n(c(=S)n1)CCS2
inactive: activity change, negative = inhibition [1] 11.5% | activity change, negative = inhibition [2] 3.88% | activity, negative = inhibition [3] -7.31% | Potency [4] > 20.6 µM

COc1cc(C2C(C#N)=C(N)Oc3cc(C)n(Cc4ccccn4)c(=O)c32)cc2c1OCO2 (stereo unspecified)
inactive: activity change, negative = inhibition [1] -7.44% | activity change, negative = inhibition [2] -12.8% | activity, negative = inhibition [3] -4.06% | Potency [4] > 20.6 µM

Source: PubChem BioAssay (NCATS)
